From PubChem
A selection: hits, their analogues and other compounds. The true share with any hit is near 19%.
Shiga inhibitor – Shiga toxin inhibition; Vero cells, Shiga toxin protein synthesis inhibition reporter; 9.2% of 290,000 active; inhibition, % at 38.7 µM; in the data active = inhibition mostly above about 28%, no sharp cut-off; inactive = mostly below about 43%; also: 0% is about no effect
Cycloheximide cs – counter-screen for Shiga toxin inhibitors: cycloheximide protein synthesis inhibition; cell reporter, cycloheximide protein synthesis inhibition counterscreen; max response, %; 12% of 300,000 active; in the data active = max response mostly above about 13%, no sharp cut-off; inactive = mostly below about 14%; also: read at 38.3 µM for the half of the compounds with a filed dose; 0% is about no effect
Pf growth 48h – inhibits P. falciparum growth in the first generation, 48 h; AID 504832; P. falciparum luciferase growth in erythrocytes, 48 h; 5.9% of 310,000 active; Potency, µM (highest dose often 28.7 µM), for inactives: at the top dose activity change, negative = inhibition, actives largely listed as inhibitors; also: potency is read from the fitted curve at half-maximal effect; % is scaled to controls: 0 for no effect and ±100 for the full control effect
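Read-out is firefly luciferase luminescence from an integrated reporter in P. falciparum, so falling signal marks reduced parasite growth. Infected erythrocytes were at 2% hematocrit and 0.1% parasitemia (final) in Albumax-supplemented RPMI 1640.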
Marburg entry inh – blocks Marburg virus binding to or entry into cells; Potency, µM (doses to about 37.8 µM), for inactives: top-dose activity change, negative = inhibition, actives largely listed as inhibitors; 1.8% of 300,000 active; Marburg virus pseudotyped entry inhibition, cell reporter; calls by dose curve; tested in HEK293 cells; also: potency is read from the fitted curve at half-maximal effect; % is scaled to controls: 0 for no effect and ±100 for the full control effect
Lassa entry inh – Lassa virus entry inhibition; Lassa virus pseudotype entry inhibition, cell reporter; Potency, µM (highest dose often 37.9 µM), inactives show at the highest dose activity change, negative = inhibition, usual class: inhibitors; 1.2% of 300,000 active; calls by dose curve; tested in HEK293 cells; also: potency is read from the fitted curve at half-maximal effect; % is scaled to controls: 0 for no effect and ±100 for the full control effect; nearly all actives have a fitted effect of over 50% in size
Pf growth 96h – inhibits malaria parasite growth, 96 h; P. falciparum luciferase reporter growth, 96 h; Potency, µM (doses to about 28.7 µM), without a hit: at the highest dose activity change, negative = inhibition, most hits filed as inhibitors; 6.9% of 320,000 active; AID 504834; also: potency is read from the fitted curve at half-maximal effect; % is scaled to controls: 0 for no effect and ±100 for the full control effect
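Luminescence readout: decreased luciferase signal marks inhibited growth of reporter-expressing P. falciparum in infected red cells (2% hematocrit, 0.05% parasitemia final), exposed to compound two generations (96 h, 37 C, 5% CO2).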
Starred values were filed as active, the others as inactive; i = inactive; ? = inconclusive; . = no result shown; [ ] = remark or other dose. Unless noted, calls follow the shape of the dose curve; as a rule, active = well fitted inhibition curve with a large enough effect; inconclusive = small, poorly fitted or top-dose-only effect, or another doubt; inactive = no such curve, though single readings can be large or run the other way.

SMILES	Shiga inhibitor	Cycloheximide cs	Pf growth 48h	Marburg entry inh	Lassa entry inh	Pf growth 96h
C=CCn1c(SC)nccc1=O	.	.	.	14%[46.1 µM]	16%[46.1 µM]	.
COc1ccc(C2CC(c3ccccc3)n3nc(NC(=O)c4cccs4)nc3N2)cc1 (configuration not stated)	19	-1	?	?	-15%	-15%[5.75 µM]
COC(=O)C1=C(C)NC2=C(C(=O)CCC2)C1c1coc2ccccc2c1=O (configuration not stated)	-7	0	?	0%	9%	86%
Cc1ccc(N2CCN(S(=O)(=O)c3ccc(Cl)s3)CC2C)cc1 (configuration not stated)	22*	15*	?	-12%	-19%	?
CCNC(=O)CCCOc1ccc(Cl)cc1Cl	54*	29*	56%	?	38%[14.3 µM]	?
O=C1OC(c2ccccc2)c2ccc3ccccc3c21 (configuration not stated)	7	0	7%	1%	1%	-5%
CN(C)c1ccc(NS(=O)(=O)c2cc(Cl)ccc2Cl)cc1	33	21*	71%	?	?	?
CN1C(C(=O)Nc2ccc(F)cc2F)=CC(c2cccs2)=NS1(=O)=O	27	-3	5%	27%[46.1 µM]	16%[46.1 µM]	4%
O=C1NC(=O)C(CCc2ccncc2)(Cc2cccc(Cl)c2Cl)C(=O)N1c1ccc(Br)cc1 (configuration not stated)	-15	-10	?	?	?	5.2µM*
O=c1c2ccccc2[se]n1-c1ccccc1	19	13	?	18µM*	15µM*	?
Clc1ccc(Nc2nnc(Cc3ccncc3)c3ccccc23)cc1	.	.	13µM*	.	.	6.7µM*
O=C(NCc1ccccc1)C(c1ccco1)N(C(=O)c1ccccn1)c1ccccc1 (configuration not stated)	23	-5	-3%	-11%[46.1 µM]	-15%	-10%
O=C(NCCc1ccccc1)C1CCCN(S(=O)(=O)c2cccc3nonc23)C1 (configuration not stated)	-15	12	.	3%	6%	.
COc1cc(-c2nc3cnccn3c2Nc2ccc(C(C)C)cc2)ccc1O	73*	29*	?	?	?	.
COC(=O)c1ccc(CCc2cc(O)ccc2O)cc1	.	.	.	?	13µM*	.
CCc1nc(SCc2nnc(-c3ccc(C)cc3)o2)c2c(C)c(C)sc2n1	.	.	.	-13%[46.1 µM]	-11%	.
CCNc1nnc(CSc2nc3ccccc3s2)s1	60*	37*	74%	-10%	-1%	11%
Cc1ccc(-c2nnn(CC(=O)N(Cc3cccs3)C(C(=O)NC3CCCC3)c3ccncc3)n2)cc1 (configuration not stated)	-5	-1	5.9µM*	?	?	?
O=C(NN=C1CCCCCCCCCCC1)c1ccccc1F	70*	78*	2%	?	20%	3%
O=C(Cn1cnc2ccccc2c1=O)NCCC(=O)Nc1ccc2c(c1)OCCO2	35	4	52%	0%	17%	10µM*
CN1CCN(NC(=O)c2ccc(Br)c(S(=O)(=O)N3CCOCC3)c2)CC1	2	-4	?	-2%	-2%	?
COc1ccc(C)cc1NC(=O)/C=C/c1ccc(OC)c(S(=O)(=O)N2CCOCC2)c1	.	.	9.3µM*	.	.	5.2µM*
N#Cc1ccc(Oc2c(Cl)cncc2Cl)cc1	-8	-5	5%[0.00184 µM]	-6%[46.1 µM]	-4%[46.1 µM]	7%
CC(=O)c1sc(NC(=O)COc2ccc(Br)cc2)nc1C	-12	1	12%	8%[46.1 µM]	6%[46.1 µM]	0%
NC(=S)NN=C(c1ccccc1)c1ccccc1	2	-2	?	.	.	?
SMILES	Shiga inhibitor	Cycloheximide cs	Pf growth 48h	Marburg entry inh	Lassa entry inh	Pf growth 96h
CCCOP(=O)(OCCC)c1c([N+](=O)[O-])cc(C(F)(F)F)cc1[N+](=O)[O-]	-13	-3	.	?	-2%	9.3µM*
O=C(NC1CCN(C(=O)N2c3ccccc3Sc3ccccc32)CC1)c1ccccc1F	-5	-1	2.9µM*	-20%	-15%	?
Cc1nn(Cc2ccccc2)c2c1C(c1ccc(Cl)cc1)C(C#N)=C(N)O2 (configuration not stated)	1	6	?	-12%	-29%	1.2µM*
OCCNCc1ccc(OCc2ccc(Cl)cc2Cl)cc1	35	25*	?	?	-13%	26%
CSc1nc(NCc2ccco2)c2c3c(sc2n1)CN(C)CC3	-13	-3	2.9µM*	.	.	-3%[5.75 µM]
S=C(c1ccc(-c2cccc(Cl)c2)o1)N1CCOCC1	188*	43*	206%	14%	?	3%
